Reference: PubChem BioAssay (Tox21)
Results filed as inconclusive are left out. Entries that show only a call come without a potency. Calls of active or inactive are those of the source. The call rests on the fitted dose curve; in most records, active means well fitted cell-killing curve with a large enough effect in the repeat runs; inconclusive means weak or mixed curves; inactive means no such curve, though single readings can be large or run the other way.

Assay: qHTS assay to identify small molecule antagonists of the androgen receptor (AR) signaling pathway - cell viability counter screen (AID 743033; further: nearly all actives have a fitted effect of over 45% in size)
Conditions: AR-bla HEK293 viability, CellTiter-Glo luminescence, 16 h; series mostly up to 58.5 µM
Excerpt: National Center for Advancing Translational Sciences [NCATS]
NIH Chemical Genomics Center [NCGC]
U.S. Environmental Protection Agency [EPA]
National Institutes of Environmental Health Sciences [NIEHS]
National Toxicology Program [NTP]
U.S. Food and Drug Administration [FDA]
Androgen receptor (AR), a nuclear hormone receptor, plays a critical role in AR-dependent prostate cancer and other androgen related diseases. Endocrine disrupting chemicals (EDCs) and their interactions with steroid hormone receptors like AR may cause disruption of normal endocrine function as well as interfere with metabolic homeostasis, reproduction, developmental and behavioral functions. To identify the compounds that inhibit AR signaling, GeneBLAzer AR-UAS-bla-GripTite cell line (Invitrogen, Carlsbad, CA, USA) containing a beta-lactamase reporter gene under control of an Upstream Activator Sequence (UAS) stably integrated into HEK293 cells was used to screen the Tox21 10K compound library. The cytotoxicity of the Tox21 compound library against the AR-bla cell line was tested in parallel by measuring the cell viability using CellTiter-Glo assay in the same wells.
Tox21 Assay Protocol Summary:
AR-bla cells were dispensed at 2,000 cells/5 uL of assay medium per well into black wall/clear-bottom 1536-well plates using a Multidrop Combi (ThermoFisher Scientific, Waltham, MA) dispenser. After the assay plates were incubated at a 37C and 5% CO2 for 4 hr, 23 nL of compounds dissolved in DMSO, positive controls or DMSO only was transferred to the assay plate by a Pintool station (Kalypsys, San Diego, CA), followed by addition of 1 uL of agonist (R1881) in culture medium using a Bioraptr Flying Reagent Dispenser (FRD) workstation (Beckman Coulter, Indianapolis, IN, USA). The plates were incubated at a 37C and 5% CO2 for 16 h. After 1 uL of LiveBLAzerTM B/G FRET substrate was added using a Bioraptr FRD, the plates were incubated at room temperature for 2 h and fluorescence intensity was measured by an Envision plate reader (PerkinElmer, Shelton, CT). For cell viability readout that measures cytotoxicity, 4 ul/well of CellTiter-Glo reagent was added into the assay plates using a Bioraptr FRD. After 30 min incubation at room temperature, the luminescence intensity in the plates was measured using a ViewLux (PerkinElmer) plate reader.

SMILES	Potency
CCC(C)C=O (stereo not given)	inactive
NCCNCCNCCNCCN	inactive
CCOC(=O)[C@H](CCc1ccccc1)N[C@@H](C)C(=O)N1Cc2ccccc2C[C@H]1C(=O)O	inactive
Clc1ccc(Cl)c(Cl)c1Cl	inactive
CC(C)Cc1ccccc1	inactive
O=C1CCCCC1	inactive
Oc1ccc2ccccc2c1N=Nc1ccccc1	inactive
NCc1cccc(CN)c1	inactive
CC1=C(/C=C/C(C)=C/C=C/C(C)=C/CO)C(C)(C)CCC1	inactive
O=c1c(-c2ccc(O)cc2)coc2cc(O)ccc12	inactive
CC1COc2ccccc2N1C(=O)C(Cl)Cl (stereo not given)	inactive
C[C@@H]1O[C@@H](OC[C@H]2O[C@@H](Oc3c(-c4ccc(O)c(O)c4)oc4cc(O)cc(O)c4c3=O)[C@H](O)[C@@H](O)[C@@H]2O)[C@H](O)[C@H](O)[C@H]1O	inactive
CCCCCCOC(C)=O	inactive
Cc1cc(Cc2ccc(N)c(C)c2)ccc1N	inactive
COC(=O)Nc1nc2ccc(Sc3ccccc3)cc2[nH]1	inactive
CCCCCC/C=C/CCCCCCCC(=O)O	inactive
CC(C)NCC(O)COc1cccc2ccccc12 (stereo not given)	inactive
Cc1ccc(N)c(S(=O)(=O)O)c1	inactive
CS(=O)(=O)Nc1ccc([N+](=O)[O-])cc1Oc1ccccc1	inactive
O=[N+]([O-])c1cccc(Cl)c1	inactive

SMILES	Potency
Cc1cc(O)cc(C)c1Cl	inactive
COC(=O)c1ccc(C(=O)OC)cc1	inactive
Nc1nc2ncc(CNc3ccc(C(=O)N[C@@H](CCC(=O)O)C(=O)O)cc3)nc2c(=O)[nH]1	inactive
O=[N+]([O-])C(CO)(CO)CO	inactive
Cc1cc(NS(=O)(=O)c2ccc(N)cc2)no1	inactive
c1ccc2[nH]cnc2c1	inactive
O=C(c1cc(O)c(O)c(O)c1)c1ccc(O)c(O)c1O	inactive
CC(C)(C)C1CCC(O)CC1 (stereo not given)	inactive
Nc1cc(-c2ccncc2)c[nH]c1=O	inactive
O=C(O)c1cc(-c2ccccc2)nc2ccccc12	inactive
Cc1ccc(C)c(C)c1	inactive
CCCCOCCOCCOC(=O)CCCCC(=O)OCCOCCOCCCC	inactive
Nc1c(S(=O)(=O)O)cc(Br)c2c1C(=O)c1ccccc1C2=O	inactive
O=S(=O)(O)c1cc(S(=O)(=O)O)c2c(N=Nc3ccccc3)c(O)ccc2c1	inactive
CCOC(=O)/C=C\C(=O)OCC	inactive
CC1Cc2ccccc2N1NC(=O)c1ccc(Cl)c(S(N)(=O)=O)c1 (stereo not given)	inactive
CCCCC/C=C\C/C=C\CCCCCCCC(=O)OC	inactive
CN(CCOc1ccc(CC2SC(=O)NC2=O)cc1)c1ccccn1 (stereo not given)	inactive
CS(=O)(=O)c1ccc([C@@H](O)[C@@H](CO)NC(=O)C(Cl)Cl)cc1	inactive
COCC(C)O (stereo not given)	inactive
